Reference: ChEMBL document CHEMBL1157539, “Thousands of chemical starting points for antimalarial lead identification” (Nature, 2010)

What was measured:
Assay type in all cases: functional
[1] = system: Plasmodium falciparum; test: GSK_TCMDC: Inhibition of Plasmodium falciparum 3D7 in whole red blood cells, using parasite LDH activity as an index of growth. Test compounds present at 2uM
[2] = system: Plasmodium falciparum; test: GSK_TCMDC: Inhibition of Plasmodium falciparum Dd2 in whole red blood cells, using parasite LDH activity as an index of growth. Test compounds present at 2uM
[3] = system: HepG2; test: GSK_TCMDC: Percent inhibition of human HepG2 cell line. Test compounds present at 10uM.

Row | SMILES | Inhibition [1] [%] | Inhibition [2] [%] | Inhibition [3] [%]
1 | CN1CCCC1CCNCc1ccc(-c2ccc(CNCCc3ccccc3)cn2)cc1.O=C(O)C(F)(F)F (stereo not given) | 100 | 99 | 25
2 | COc1cc(F)c2ncc(Cl)c([C@@H](O)CN3CCC(NCc4ccc5c(n4)NC(=O)CO5)CC3)c2c1.Cl | 100 | 100 | 12
3 | CNc1ccc(CNCc2cccc(-c3ccc(-c4nc5cccc(C)c5[nH]4)cc3)c2)cc1.O=C(O)C(F)(F)F | 100 | 83 | 26
4 | CS(=O)(=O)CCNCc1nc(-c2ccc3c(=O)[nH]cnc3c2)cs1 | 86 | 96 | 81
5 | CCOC(=O)C(NC(=O)c1ccc([N+](=O)[O-])o1)C(C)C (stereo not given) | 87 | 8 | 0
6 | O=C(Nc1ccc2c(c1)CCN2C1CCN(Cc2cccc(F)c2F)C1)c1ccco1 (stereo not given) | 87 | 90 | 0
7 | CO/C(=C\C=C\c1cc2cc(Cl)c(Cl)cc2[nH]1)C(=O)NC1CCN(CCNc2ccccc2)CC1 | 100 | 98 | 60
8 | CCCC(C)Nc1nc(C)cc(N[C@@H](Cc2ccccc2)C(=O)NCc2ccc(C)cc2)n1.O=C(O)C(F)(F)F (stereo not given in full) | 100 | 93 | 22
9 | O=C(Cc1cccs1)NCC(c1ccccc1Cl)c1c[nH]c2ccccc12 (stereo not given) | 91 | 56 | 12
10 | Cc1ccc2nc(C)n(C3CCN(C(=O)Cc4ccc(F)c(F)c4)CC3)c2c1 | 100 | 100 | 4
11 | CCCCN(CCCC)CC(O)c1cc(-c2ccc(Cl)cc2)nc2c(Cl)cc(Cl)cc12.Cl (stereo not given) | 97 | 97 | 0
12 | Cl.N=C(N)NN=Cc1c2ccccc2c(Cl)c2c(Cl)cccc12 | 91 | 72 | 71
13 | CS(=O)(=O)c1cccc(-c2cnc(N)c3cc(-c4ccc(F)cc4)ccc23)c1 | 91 | 33 | 28
14 | Cl.Nc1ncnc2occ(-c3ccc(NC(=O)Nc4cc(C(F)(F)F)ccc4F)cc3)c12 [GW770249A] | 99 | 99 | 57
15 | O=C(NCCCNc1ccc2ccccc2n1)c1cc2c(Cl)cc(Cl)cc2[nH]1 | 100 | 100 | 40
